From paper PMC4336329 (PLoS ONE, 2015)
The campaign covered roughly 310,000 compounds. About 14,000 (4.5%) showed an effect of 50% or more. The effect is printed as a negative number. Only a selection was taken, and strong results are over-represented in it overall.

Target: human ether-à-go-go-related gene (hERG) potassium channel (human, UniProt Q12809)
Assay: primary screen, population patch clamp on CHO cells stably expressing hERG; higher = less effect of the substance
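Note: peak tail current of the secondary pulse compared with the same well before compound.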

Chain of human ether-à-go-go-related gene (hERG) potassium channel (Q12809 whole entry, looked up): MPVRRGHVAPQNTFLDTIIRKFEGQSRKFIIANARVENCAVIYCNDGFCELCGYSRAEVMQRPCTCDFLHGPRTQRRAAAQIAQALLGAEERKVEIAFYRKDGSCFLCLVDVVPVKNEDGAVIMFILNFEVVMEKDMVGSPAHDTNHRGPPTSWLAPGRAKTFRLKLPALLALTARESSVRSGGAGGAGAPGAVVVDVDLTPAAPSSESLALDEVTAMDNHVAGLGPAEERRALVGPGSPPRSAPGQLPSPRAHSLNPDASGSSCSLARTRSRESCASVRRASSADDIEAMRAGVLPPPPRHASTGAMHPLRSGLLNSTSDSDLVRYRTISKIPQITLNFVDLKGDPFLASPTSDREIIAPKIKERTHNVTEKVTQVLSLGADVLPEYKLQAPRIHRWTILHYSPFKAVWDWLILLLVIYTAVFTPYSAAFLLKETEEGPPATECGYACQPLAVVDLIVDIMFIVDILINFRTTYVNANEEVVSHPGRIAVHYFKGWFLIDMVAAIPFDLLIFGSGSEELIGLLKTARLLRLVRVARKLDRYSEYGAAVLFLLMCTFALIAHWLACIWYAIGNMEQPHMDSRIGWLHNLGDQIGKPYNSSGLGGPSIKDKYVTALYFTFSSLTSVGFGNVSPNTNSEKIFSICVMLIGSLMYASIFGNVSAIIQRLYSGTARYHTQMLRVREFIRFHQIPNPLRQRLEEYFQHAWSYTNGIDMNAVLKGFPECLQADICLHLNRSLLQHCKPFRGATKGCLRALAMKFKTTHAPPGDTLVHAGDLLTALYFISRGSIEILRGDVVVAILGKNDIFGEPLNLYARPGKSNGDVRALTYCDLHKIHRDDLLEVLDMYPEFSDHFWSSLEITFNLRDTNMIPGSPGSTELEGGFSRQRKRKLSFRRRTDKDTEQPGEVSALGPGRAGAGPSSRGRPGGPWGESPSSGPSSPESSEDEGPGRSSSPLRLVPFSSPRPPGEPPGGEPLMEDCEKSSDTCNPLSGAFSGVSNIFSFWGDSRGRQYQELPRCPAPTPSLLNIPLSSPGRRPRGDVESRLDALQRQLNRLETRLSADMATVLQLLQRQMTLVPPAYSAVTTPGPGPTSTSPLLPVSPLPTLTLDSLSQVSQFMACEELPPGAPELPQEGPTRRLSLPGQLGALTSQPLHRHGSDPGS

First: CC(=O)c1sc(N2CCOCC2)nc1-c1ccccc1
Second: O=[N+]([O-])c1ccc(N2CCOCC2)c2cccnc12
The “hERG current change (%, negative = inhibition) at 10uM” value of the first is higher: -6.27% for the first, -25% for the second.

Compared with `Cc1onc(-c2ccccc2)c1C(=O)Nc1sccc1C#N`, `CCC(C(=O)c1ccc2ncccc2c1)c1ccccc1` (stereo not shown) is lower in “hERG current change (%, negative = inhibition) at 10uM” value: 7.27% for the first, -52.7% for the second.

Compared with `Cc1cc(C)n(-c2ccc(NC(=O)C3CCCCN3C(=O)c3sccc3C)cc2)n1` (stereo not shown), `O=C(c1cccc(F)c1)N1CCN(c2ccc([N+](=O)[O-])c(N3CCCCC3)c2)CC1` is lower in “hERG current change (%, negative = inhibition) at 10uM” value: 14.5% for the first, -6.87% for the second.

First: NS(=O)(=O)c1ccc(NC(NC(=O)c2cccnc2)C(Cl)(Cl)Cl)cc1 (stereo not shown)
Second: CC(=O)Nc1ccc(/C(C)=N/NC(=O)CN(c2ccccc2Br)S(C)(=O)=O)cc1
The “hERG current change (%, negative = inhibition) at 10uM” value of the first is higher: 6.08% for the first, -4.13% for the second.

Going from `COc1cc(C(=O)NCCCn2ccnc2)cc(OC)c1OC.Cl` to `COc1ccc(CNC(=O)c2nn(C)c3c2CS(=O)(=O)c2ccccc2-3)cc1`, the “hERG current change (%, negative = inhibition) at 10uM” value falls from 20.6% to -24.5%.

Compared with `Cc1nn(C(C)C(=O)NCCN2CCCCCC2)c(=O)c2nn(-c3ccccc3)c(C)c12` (stereo not shown), `CNC(=O)CCn1nc(-c2ccc(C)cc2)c2ccccc2c1=O` is lower in “hERG current change (%, negative = inhibition) at 10uM” value: 21.6% for the first, -8.28% for the second.

First: Cc1cc(C)n2nc(SCC(=O)Nc3ccccc3C)nc2n1
Second: Cc1ccccc1NC(=O)CN1C(=O)NC(C)(CCc2ccccc2)C1=O (stereo not shown)
The “hERG current change (%, negative = inhibition) at 10uM” value of the first is lower: 1.88% for the first, 22.2% for the second.

Compared with `CC1(C)CC(=O)C2=C(C1)NC(=O)CC2c1ccc(N(CCC#N)CCC#N)cc1` (stereo not shown), `Cc1ccc(S(=O)(=O)N2CCN(c3ccc([N+](=O)[O-])c4cccnc34)CC2)cc1` is lower in “hERG current change (%, negative = inhibition) at 10uM” value: 17.3% for the first, -9.52% for the second.

Compared with `CCC(C(=O)c1ccc(O)cc1)c1ccccc1` (stereo not shown), `O=C(O)CC(CC(=O)Nc1ccc2ccccc2n1)c1ccccc1` (stereo not shown) is higher in “hERG current change (%, negative = inhibition) at 10uM” value: -5.56% for the first, 9.58% for the second.

Going from `CCC(=O)c1ccc2ncccc2c1` to `O=C(c1cccc(F)c1)N1CCN(c2ccc([N+](=O)[O-])c3cccnc23)CC1`, the “hERG current change (%, negative = inhibition) at 10uM” value falls from 12.2% to -66.1%.

First: O=C(O)c1ccccc1C(=O)c1ccc(Oc2ccccc2)cc1
Second: COc1ccc(OC(=O)c2cccc([N+](=O)[O-])c2)c(C(=O)/C=C/c2cccs2)c1
The “hERG current change (%, negative = inhibition) at 10uM” value of the first is higher: 8.12% for the first, 3.99% for the second.

Going from `CCn1nc(C)c(Br)c1C(=O)Sc1ccccc1Cl` to `Cc1nn(Cc2c(Cl)cccc2Cl)c(C)c1NC(=O)/C=C/c1cnn(C)c1C`, the “hERG current change (%, negative = inhibition) at 10uM” value falls from 21.2% to 8.85%.

Going from `O=C(c1cc(F)c(F)cc1Cl)N1CCN(c2ncccn2)CC1` to `O=C(c1cc(F)c(F)cc1Cl)N1CCN(c2ccc([N+](=O)[O-])c3ncccc23)CC1`, the “hERG current change (%, negative = inhibition) at 10uM” value falls from 16.4% to -67.4%.

First: O=C(c1ccccc1F)N1CCN(c2ccc([N+](=O)[O-])c3ncccc23)CC1
Second: O=C(c1ccccc1F)N1CCN(c2ccc([N+](=O)[O-])c3cccnc23)CC1
The “hERG current change (%, negative = inhibition) at 10uM” value of the first is lower: -68.1% for the first, -65.5% for the second.

Compared with `O=C(c1cccc(F)c1)N1CCN(c2cc(N3CCCCC3)c(F)cc2[N+](=O)[O-])CC1`, `O=C(c1ccccc1F)N1CCN(c2ccc([N+](=O)[O-])c(N3CCOCC3)c2)CC1` is higher in “hERG current change (%, negative = inhibition) at 10uM” value: 0.466% for the first, 14.2% for the second.

Compared with `Cn1c(=O)n(C)c2cc([N+](=O)[O-])c(N3CCN(S(=O)(=O)c4ccccc4)CC3)cc21`, `O=[N+]([O-])c1ccc(N2CCN(S(=O)(=O)c3ccccc3)CC2)c2cccnc12` is lower in “hERG current change (%, negative = inhibition) at 10uM” value: -8.67% for the first, -76.8% for the second.

First: O=C(c1ccc(Cl)cc1[N+](=O)[O-])N1CCN(c2ccccn2)CC1
Second: O=C(c1ccccc1F)N1CCN(c2ccccn2)CC1
The “hERG current change (%, negative = inhibition) at 10uM” value of the first is lower: -34% for the first, 4.54% for the second.

Compared with `O=C(O)c1ccc(/C=N/Nc2nc(N3CCCCC3)nc(N3CCCCC3)n2)cc1`, `O=[N+]([O-])c1cccc2c(N3CCCC3)ccnc12` is lower in “hERG current change (%, negative = inhibition) at 10uM” value: 18.4% for the first, -77.7% for the second.

Going from `Cc1nnc(SCC(=O)NC2CC2)n1CCc1ccccc1` to `O=[N+]([O-])c1cccc2c(N3CCOCC3)ccnc12`, the “hERG current change (%, negative = inhibition) at 10uM” value falls from 13% to -17.6%.

First: CCC(=O)Oc1ccc2c(C)cc(=O)oc2c1C
Second: O=[N+]([O-])c1cccc2c(Cl)ccnc12
The “hERG current change (%, negative = inhibition) at 10uM” value of the first is higher: 0.0333% for the first, -0.808% for the second.
